Experimental data as given in article PMC6664820, “Novel natural and synthetic inhibitors of solute carriers SGLT1 and SGLT2” (Pharmacology Research & Perspectives, 2019).
The whole screen tested about 1,900 compounds, of which about 40 (2%) showed an effect of 50% or more. For the sample, strong results were picked, then their nearest neighbours and some compounds at random.

These compounds were tested against human SGLT1 (hSGLT1) (human, UniProt P13866) (assay: primary screen, percent of control activity; higher = less effect of the substance). Conditions: 50 µM.
human SGLT1 (hSGLT1), sequence (P13866 whole entry, looked up): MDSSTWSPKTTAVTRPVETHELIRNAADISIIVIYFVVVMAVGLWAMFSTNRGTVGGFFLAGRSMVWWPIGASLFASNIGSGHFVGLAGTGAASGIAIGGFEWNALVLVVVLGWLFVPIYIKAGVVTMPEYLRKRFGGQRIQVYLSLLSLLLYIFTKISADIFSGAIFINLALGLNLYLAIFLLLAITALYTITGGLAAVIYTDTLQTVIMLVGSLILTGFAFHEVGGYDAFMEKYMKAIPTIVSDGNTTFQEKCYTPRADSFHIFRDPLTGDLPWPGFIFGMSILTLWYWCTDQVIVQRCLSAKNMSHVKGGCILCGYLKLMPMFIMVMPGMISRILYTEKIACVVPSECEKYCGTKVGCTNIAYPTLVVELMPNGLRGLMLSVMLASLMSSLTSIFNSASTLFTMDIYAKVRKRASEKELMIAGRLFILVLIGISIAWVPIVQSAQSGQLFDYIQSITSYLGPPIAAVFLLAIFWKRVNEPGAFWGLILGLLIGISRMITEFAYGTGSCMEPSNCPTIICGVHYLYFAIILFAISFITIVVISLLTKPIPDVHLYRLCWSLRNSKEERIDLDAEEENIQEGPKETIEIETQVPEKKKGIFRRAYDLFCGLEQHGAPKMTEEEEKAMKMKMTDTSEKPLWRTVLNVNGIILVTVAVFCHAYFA
Set-up: single well
Description: Two days before the assay, CHO‐wild type and CHO‐hSGLT1 cells were seeded in maintenance medium at 25 000 cells/well in clear‐bottom black 96‐well cell culture plates. Before the assay, cells were washed 3 times with 150 μL/well D‐glucose free DMEM with 0.3% (w/v) BSA. Library compounds at 50 μmol/L (singlicate) prepared in D‐glucose free DMEM with 160 μmol/L 1‐NBD‐glucose and 0.3% (w/v) BSA and negative controls (triplicate) were added at 100 μL/well and placed in a humidified incubator at 37°C with 5% CO2 for 90 minutes. Next, cells were washed 3 times with DMEM with 0.3% (w/v) BSA (150 μL/well). Care was taken to remove all medium after the last wash. Finally, 1‐NBD‐glucose was extracted from the cells by adding 10 μL/well isopropanol and orbital shaking for 5 minutes at 600 rpm, followed by incubation in the dark for 30 minutes. Fluorescence was measured on a Tecan Infinite M200 Microplate Reader (Tecan, Männedorf, Switzerland) with excitation at 445 nm and emission at 525 nm. The amount of 1‐NBD‐glucose taken up by the CHO‐wild type or CHO‐hSGLT1 cells in the presence or absence of test compounds was interpolated from 1‐NBD‐glucose calibration standards. The background uptake by CHO‐wild type was subtracted from the uptake by CHO‐hSGLT1. Background corrected uptake with test compound was expressed as a percentage of corrected uptake without test compound.

Row | Structure (SMILES) | NORMALIZED SGLT1 ACTIVITY (%)
1 | CC(C)=CCCC1(C)C=Cc2c(O)c3c(c(CC=C(C)C)c2O1)OC12C(=CC4CC1C(C)(C)OC2(C/C=C(/C)C(=O)O)C4O)C3=O (centres unmarked) | 174
2 | COc1ccc(C(=O)CC(=O)O)c2c1C=CC(C)(C)O2 | 115
3 | Cc1nc2ccccn2c(=O)c1CCN1CCC(C(=O)c2ccc(F)cc2)CC1 | 129
4 | CC(=O)O[C@@H]1CC(=O)[C@@]2(C)C(CC(=O)[C@]3(C)C2CC[C@@]2(C)[C@H](c4ccoc4)OC(=O)C4OC423)C1(C)C (some centres unmarked) | 92
5 | O=c1ccc2cc(O)c(O)cc2o1 | 134
6 | N#Cc1ccc2c(c1)N(CCCN1CCC(O)CC1)c1ccccc1S2 | 75
7 | CCC(C)(C)C(=O)O[C@H]1C[C@@H](C)C=C2C=C[C@H](C)[C@H](CC[C@@H]3C[C@@H](O)CC(=O)O3)[C@H]21 | 96
8 | CCOP(=S)(OCC)Oc1cc(C)nc(C(C)C)n1 | 107
9 | CC(C)COCC(CN(Cc1ccccc1)c1ccccc1)N1CCCC1.Cl (centres unmarked) | 48
10 | O=C(O)c1cn(C2CC2)c2cc(N3CCNCC3)c(F)cc2c1=O | 76
11 | Cl.OC(CCN1CCCCC1)(c1ccccc1)C1CCCCC1 (centres unmarked) | 69
12 | CN1CCC(=C2c3ccccc3Sc3ccccc32)CC1.O=C(O)/C=C\C(=O)O | 36
13 | CCC[C@@H]1CCCCN1 | 85
14 | N.N.[Cl][Pt][Cl] | 90
15 | C#CCN(C)Cc1ccccc1.Cl | 134
16 | CCCCC[C@H]1C(=O)O[C@H](C)[C@H](NC(=O)c2cccc(NC=O)c2O)C(=O)O[C@@H](C)[C@@H]1OC(=O)CC(C)C | 220
17 | CCCCC1C(=O)N(c2ccccc2)N(c2ccc(O)cc2)C1=O (centres unmarked) | 109
18 | CC(C)CCCC(C)[C@H]1CCC2C3C(=O)C=C4C[C@@H](O)CC[C@]4(C)C3CC[C@@]21C (some centres unmarked) | 95
19 | CC1(C)CC[C@@]2(C(=O)O)C(C1)C1=CCC3[C@@]4(C)CC[C@H](O)C(C)(C)C4CC[C@@]3(C)[C@]1(C)C[C@@H]2O (some centres unmarked) | -6
20 | O=C(O)c1cccnc1C(=O)O | 124
21 | CC(=O)Oc1ccccc1C(=O)O | 112
22 | Cl.Cl.O=C(O)COCCN1CCN(C(c2ccccc2)c2ccc(Cl)cc2)CC1 (centres unmarked) | 141
23 | CC(=O)O[C@@H]1CC2C(C)(C)C(=O)C3OC3[C@]2(C)C2CC[C@@]3(C)[C@H](c4ccoc4)OC(=O)C4OC43[C@@]21C (some centres unmarked) | 138

Row | Structure (SMILES) | NORMALIZED SGLT1 ACTIVITY (%)
24 | C[C@H]1CC2C3CCC4=CC(=O)C=C[C@]4(C)[C@@]3(F)[C@@H](O)C[C@]2(C)[C@@]1(O)C(=O)CO (some centres unmarked) | 241
25 | CC(C)=CCCC1(C)C=Cc2c(O)c3c(c(CC=C(C)C)c2O1)OC12C(=CC4CC1C(C)(C)OC2(C/C=C(/C)C(=O)O)C4=O)C3=O (centres unmarked) | 163
26 | CC(C)=CCC[C@](C)(O)C1CC=C(C)CC1 (some centres unmarked) | 99
27 | C[C@@H]1C(=O)O[C@H]2[C@H]1CC[C@@]1(C)C=CC(=O)[C@@]3(C)O[C@@]213 | 96
28 | CC(=O)O[C@@](C)(CCC=C(C)C)C1CC=C(C)CC1 (some centres unmarked) | 112
29 | CC(=O)O[C@H]1CC[C@@]2(C)C(C[C@@H](OC(C)=O)[C@@]3(C)C4=CC(=O)O[C@@H](c5ccoc5)[C@]4(C)CCC23)C1(C)C (some centres unmarked) | 358
30 | CC(=O)CC1CCCCN1.Cl (centres unmarked) | 86
31 | CCCCCNC(=N)N/N=C/c1c[nH]c2ccc(OC)cc12.O=C(O)/C=C\C(=O)O | 141
32 | COc1cc(-c2coc3cc(O[C@@H]4O[C@H](CO)[C@@H](O)[C@H](O)[C@H]4O)c(OC)c(O)c3c2=O)cc(O)c1OC | 111
33 | O=[N+]([O-])O[C@H]1CO[C@H]2[C@@H]1OC[C@H]2O[N+](=O)[O-] | 100
34 | CC(CCc1ccccc1)NCC(O)c1ccc(O)c(C(N)=O)c1.Cl (centres unmarked) | 76
35 | CCCCCc1c2c(cc(O)c1C(=O)O)OC(=O)c1c(cc(OC)cc1C(=O)CCCC)O2 | 152
36 | O=C(O)c1cc(O)c(=O)c2c(O)c(O)ccc2c1 | 141
37 | O=C(O)c1cc(O)c2ccccc2n1 | 97
38 | CC1(C)CC[C@]2(C(=O)O)CC[C@]3(C)C(=CCC4[C@@]5(C)CC[C@@H](O)C(C)(C)C5CC[C@]43C)C2C1 (some centres unmarked) | 133
39 | CCCc1nc2c(C)cc(-c3nc4ccccc4n3C)cc2n1Cc1ccc(-c2ccccc2C(=O)O)cc1 | 171
40 | CCN(CC)C(C)CN1c2ccccc2Sc2ccccc21.Cl (centres unmarked) | 46
41 | CCCCCCCCCCCCCCCCCC(=O)O.CC[C@H]1OC(=O)[C@H](C)[C@@H](O[C@H]2C[C@@](C)(OC)[C@@H](O)[C@H](C)O2)[C@H](C)[C@@H](O[C@@H]2O[C@H](C)C[C@H](N(C)C)[C@H]2O)[C@](C)(O)C[C@@H](C)C(=O)[C@H](C)[C@@H](O)[C@]1(C)O | 106
42 | CN1CCCN=C1COC(=O)C(O)(c1ccccc1)C1CCCCC1.Cl (centres unmarked) | 43
43 | COc1cc2ccc(=O)oc2c(O)c1O | 142
44 | CN(C)CCC=C1c2ccccc2CCc2ccccc21.Cl | 59
45 | CC(=O)O[C@@H]1CC[C@@]2(C)C(CC[C@]3(C)C2CC=C2C4CC(C)(C)CC[C@]4(C(=O)O)CC[C@]23C)C1(C)C (some centres unmarked) | 141
46 | COc1ccc(C(=O)c2ccccc2O)c(O)c1 | 111

Row | Structure (SMILES) | NORMALIZED SGLT1 ACTIVITY (%)
47 | COc1cc(S(C)=O)ccc1-c1nc2cccnc2[nH]1 (centres unmarked) | 237
48 | Oc1c(Cl)c(Cl)c(Cl)c(Cl)c1Cl | 622
49 | CC1(C)C(=O)C=C[C@@]2(C)C1=C(O)C(=O)[C@]1(C)C2CC[C@@]2(C)[C@H](c3ccoc3)C[C@H]3O[C@]321 (some centres unmarked) | 45
50 | CNC(C)[C@H](O)c1ccccc1.Cl (some centres unmarked) | 106
51 | CCCCC1=NC2(CCCC2)C(=O)N1Cc1ccc(-c2ccccc2-c2nnn[nH]2)cc1 | 117
52 | CC(=O)O[C@@H]1c2c(ccc3ccc(=O)oc23)OC(C)(C)[C@@H]1OC(=O)CC(C)C | 51
53 | CC(C)=CCOc1c2occc2cc2ccc(=O)oc12 | 161
54 | CC(C)[N+]1(C)C2CC[C@@H]1C[C@@H](OC(=O)C(CO)c1ccccc1)C2.[Br-] (some centres unmarked) | 83
55 | Oc1c(Cl)cc(Cl)c(Cl)c1Cc1c(O)c(Cl)cc(Cl)c1Cl | -43
56 | CC1(C)S[C@@H]2[C@H](NC(=O)Cc3ccccc3)C(=O)N2[C@H]1C(=O)[O-].[K+] | 115
57 | CCCCCCCCCCCCCCCC[N+](C)(C)C.[Br-] | 19
58 | Cc1ccc2c(Cl)cc(Cl)c(O)c2n1 | 100
59 | Clc1ccc(C(c2ccc(Cl)cc2)C(Cl)(Cl)Cl)cc1 | 86
60 | NC(Cc1c[nH]cn1)C(=O)Nc1ccc2ccccc2c1 (centres unmarked) | 153
61 | CC(C)=CCCC1(C)C=Cc2c(O)c3c(c(CC=C(C)C)c2O1)OC12C(=CCCC1C(C)(C)O[C@@]2(C/C=C(\C)C(=O)O)C(=O)O)C3=O (some centres unmarked) | 39
62 | Cc1cccc(CN2CCN(C(c3ccccc3)c3ccc(Cl)cc3)CC2)c1.Cl.Cl (centres unmarked) | 133
63 | CCS(=O)(=O)CCn1c([N+](=O)[O-])cnc1C | 123
64 | N[C@H](C(=O)O)[C@@H]1CC(Cl)=NO1 | 89
65 | O=C1CN(/N=C/c2ccc([N+](=O)[O-])o2)C(=O)N1 | 159
66 | CN(C)CCCN1c2ccccc2Sc2ccc(Cl)cc21 | 60
67 | COc1cc2ccc(=O)oc2c(OC)c1OC | 257
68 | Cc1ccsc1/C=C/C1=NCCCN1C.O=C(O)CC(O)(CC(=O)O)C(=O)O | 91
69 | CC(C)NC(=N)NC(=N)Nc1ccc(Cl)cc1.Cl | 130

Row | Structure (SMILES) | NORMALIZED SGLT1 ACTIVITY (%)
70 | COC(=O)c1c(OC)cc2c(c1C)Oc1c(Cl)c(O)c(Cl)c(C)c1C(=O)O2 | 520
71 | Cl.OC(CCN1CCCC1)(c1ccccc1)C1CCCCC1 (centres unmarked) | 45
72 | CC(=O)O[C@@H]1CC2C(C)(C)CCC(=O)[C@]2(C)C2CC[C@@]3(C)[C@H](c4ccoc4)OC(=O)C4OC43[C@@]21C (some centres unmarked) | 126
73 | C[C@H]1OC(n2cc(F)c(=O)[nH]c2=O)C(O)[C@@H]1O (some centres unmarked) | 112
74 | O=C(O)Cc1nn(Cc2ccc(Br)cc2F)c(=O)c2ccccc12 | 180
75 | Oc1cc(O)cc(/C=C/c2ccccc2)c1 | 39
76 | O=[N+]([O-])c1ccc(O)c([N+](=O)[O-])c1 | 145
77 | COc1cc(/C=C/C(=O)O)ccc1O | 147
78 | C[C@H](COc1ccccc1)N[C@H](C)[C@H](O)c1ccc(O)cc1.Cl | 119
79 | COC(=O)[C@H]1[C@H]2C[C@H]3c4[nH]c5cc(OC)ccc5c4CCN3C[C@H]2C[C@@H](OC(=O)c2cc(OC)c(OC)c(OC)c2)[C@@H]1OC | 345
80 | CN(C)C(=O)Oc1ccc[n+](C)c1.[Br-] | 105
81 | C=C1C(C2(C)C=CC(=O)C(C)(C)C2CC(=O)OC)CC[C@@]2(C)[C@H](c3ccoc3)OC(=O)C3OC132 (some centres unmarked) | 86
82 | Cl.Cl.NCCc1c[nH]cn1 | 140
83 | CC(=O)Oc1cc2c(c(C)c1OC(C)=O)CC1OC13[C@@]2(C)CC[C@@]1(C)C2C[C@](C)(C(=O)O)CC[C@]2(C)CC[C@]31C (some centres unmarked) | 204
84 | Cn1nnnc1SCC1=C(C(=O)[O-])N2C(=O)C(NC(=O)C(O)c3ccccc3)C2SC1.[Na+] (centres unmarked) | 150
85 | COc1cc(O)cc(/C=C/c2ccccc2)c1 | 494
86 | CCOP(=S)(OCC)Oc1nc(Cl)c(Cl)cc1Cl | 35
87 | CC(NCCC(c1ccccc1)c1ccccc1)c1ccccc1.Cl (centres unmarked) | 48
88 | CC(C)CCCC(C)[C@H]1CCC2C3CC=C4C[C@@H](O)CC[C@]4(C)C3CC[C@@]21C (some centres unmarked) | 120
89 | Cc1cc(C2CCCCC2)n(O)c(=O)c1.NCCO | 182
